In PubChem BioAssay (NCATS):
Results filed as inconclusive are left out. Active and inactive are the calls of the source. Calls come from the whole dose curve; as a rule, active = well fitted inhibition curve with a large enough effect; inconclusive = small, poorly fitted or top-dose-only effect; inactive = flat fitted curve, though single readings scatter.

Assays:
Assay in all cases: qHTS profiling for inhibitors of Plasmodium falciparum proliferation (AID 504749); note: nearly all actives have a fitted effect of over 60% in size
Details in all cases: P. falciparum in erythrocytes, SYBR Green DNA, 72 h; series mostly up to 28.7 µM
CP315 = system: CP315
How it was run: (§1)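 Each compound contacts P. falciparum-infected red blood cells for 72 h at 37 C; lysis buffer (Tris, EDTA, saponin, Triton X, SYBR Green I) is added and fluorescence measured next morning; values normalized to controls.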

CP325 = system: CP325
How it was run: as §1

CP329 = system: CP329
How it was run: as §1

CP335 = system: CP335
How it was run: as §1

DFO2036 = system: DFO2036
How it was run: as §1

DIV14 = system: DIV14
How it was run: as §1

DIV17 = system: DIV17
How it was run: as §1

DIV30 = system: DIV30
How it was run: as §1

Dd2 = system: Dd2
How it was run: as §1

ECU = system: ECU
How it was run: as §1

Measured: Potency

CN(C)C=Nc1c(I)cc(I)c(CCC(=O)O)c1I
inactive: all assays above

O=C(NNCNNC(=O)c1ccncc1)c1ccncc1
inactive: all assays above

Nc1nc(=O)n([C@@H]2CS[C@H](CO)O2)cc1F
inactive: all assays above

C[C@H](O)CN(C)C
inactive: all assays above

CC(=O)Oc1cc(C(F)(F)F)ccc1C(=O)O
inactive: all assays above

C=C(C)C1CC=C(C)CC1 (stereo not given)
inactive: all assays above

C[Se]CC[C@H](N)C(=O)O
inactive: all assays above

FC(F)(F)C(F)(F)C(F)(F)C(F)(F)C(F)(F)C(F)(F)F
inactive: all assays above

COc1ccc(/C=C/C(=O)O)cc1
inactive: all assays above

CCCOC(=O)c1ccccc1O
inactive: all assays above

CC1(C)S[C@@H]2[C@H](NC(=O)C3(N)CCCCC3)C(=O)N2[C@H]1C(=O)O
inactive: all assays above

O=C1c2ccccc2C(=O)c2c1ccc(O)c2O
inactive: all assays above

COC1=C(OC)C(=O)C(C/C=C(\C)CC/C=C(\C)CC/C=C(\C)CC/C=C(\C)CC/C=C(\C)CC/C=C(\C)CC/C=C(\C)CC/C=C(\C)CC/C=C(\C)CCC=C(C)C)=C(C)C1=O
inactive: all assays above

N=C(N)n1cccn1
inactive: all assays above

COC(=O)C(CN)c1c[nH]c2ccc(OC)cc12 (stereo not given)
inactive: all assays above

O=C(O)Cc1cc(I)c(Oc2ccc(O)c(I)c2)c(I)c1
inactive: all assays above

Cc1cccc(C)c1NC(=O)NC1=CCCN1C
inactive: all assays above

FCOC(C(F)(F)F)C(F)(F)F
inactive: all assays above

O=C(O)CCC(=O)c1ccc(-c2ccccc2)cc1
inactive: all assays above

O=c1[nH]c(=O)n([C@H]2C[C@H](O)[C@@H](CO)O2)cc1/C=C/Br
inactive: all assays above

C/C=C/C=C/C(=O)O
inactive: all assays above

CC(C)[C@@H](N)C(=O)O
inactive: all assays above

NC(=O)Oc1ccc(Cc2ccccc2)cc1
inactive: all assays above

O=P(O)(O)OP(=O)(O)OP(=O)(O)O
inactive: all assays above

CCCCCCCCCCCCCCCCCC(=O)OCC(C)O (stereo not given)
inactive: all assays above

O=C(/C=C/c1cccc(F)c1)NC1CC1
inactive: all assays above
